Reference: PubChem BioAssay (NCI)
Values joined by “and” are separate entries in the source; they are usually repeats but may differ in a detail not shown here. Identical values can stand only once. About 83,000 compounds went through this panel and 20% of them were active in at least one assay; those are over-represented in the sample as a whole.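 Compound tested at a single concentration for 48 hours in 96-well plates; a percent growth value below 10 was scored as active.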 Active and inactive are the calls of the source.

tested on: SF-539 CNS; assay: NCI-60 one-dose screen, 48 h (100 = growth as untreated, 0 = no growth, -100 = all killed); conditions: 10 µM unless noted

Compound | growth
CN(Cc1ccccc1)c1nc(Cl)c(C2CC(c3ccc(F)cc3)=NN2C=O)s1 (stereo not drawn) | 107% (inactive)
CCOC(=O)c1ccc(Nc2ncnc3c2cnn3-c2cccc(F)c2)cc1 | 98.5% (inactive)
Cc1ccc2nc3ccccc3c(NCc3ccc(Cl)cc3)c2c1 | 40.2% (inactive)
O=S(=O)(Nc1cc(Sc2cccc3cccnc23)c(O)c2ccccc12)c1ccc(F)cc1 | -15.6% (active)
CCCCC1COc2cccc3c2N1C=C/C3=C\C(=O)N(C)c1cccc(Cl)c1 (stereo not drawn) | 104% (inactive)
Cc1ccc(-c2nc3nc(-c4ccc(Cl)cc4)nc(N4CCCNCC4)c3o2)cc1 | -96.1% (active)
COc1cc(NS(=O)(=O)C(C)C)cc(-c2cc(-c3ccc(N4CCNCC4)cc3)cnc2N)c1 | 58.3% (inactive)
COCCn1cc(-c2csc(-c3cn(C)c4ccc(F)cc34)n2)c2cccnc21 | 78.1% (inactive)
COc1ccc(NC(=O)Nc2ccccc2CNc2nc(Nc3ccc(OCCN4CCCC4)cc3)ncc2Cl)cc1 | -84.2% (active)
COc1cc(CNC(=O)CCCC/C=C/C(C)C)ccc1O | 95.6% (inactive) and 90.7% (inactive)
CC(Sc1ccccc1)C(=O)O (stereo not drawn) | 103% (inactive)
Cc1ccc(-c2nc3nc(-c4ccccc4)nc(N4CCCNCC4)c3o2)cc1 | -88.5% (active)
CCCCn1c(C(=O)c2c[nH]c3ccccc23)n[nH]c1=S | 102% (inactive)
O=C1C(=C(O)c2ccccc2)C(=O)c2ccccc21 | 100% (inactive)
COc1ccc(-c2c[nH]c(C(=O)O)c2-c2cc(OC)c(OC)c(OC)c2)cc1 | 2.29% (active)
O=C(Nc1ccc2ccccc2c1)c1cc2ccccc2cc1O | 105% (inactive)
N=C(N)SCc1c2ccccc2c(CSC(=N)N)c2ccccc12 | 84% (inactive)
NNCCc1ccccc1 | 96.9% (inactive)
Brc1ccc(/C=C(/C2=NCCN2)n2ccc3ccccc32)cc1 | 88.8% (inactive)

Compound | growth
C=C(c1ccc(C(=O)O)cc1)c1cc2c(cc1C)C(C)(C)CCC2(C)C | 82.1% (inactive) and 80.5% (inactive)
N=C(N)c1ccc(-c2ccc(-c3ccc(Cl)c(Cl)c3)s2)cc1 | 52.7% (inactive)
C=C(CN1CC=CCC1)[C@@H]1CC[C@]2(COC(C)=O)CC[C@]3(C)[C@H](CC[C@@H]4[C@@]5(C)CC[C@H](O)C(C)(C)[C@@H]5CC[C@]43C)[C@@H]12 | 96.8% (inactive)
O=[N+]([O-])c1cc(C(F)(F)F)ccc1Sc1ccc(C(F)(F)F)cc1[N+](=O)[O-] | 61.1% (inactive)
CCn1cc(C(=O)NN=C2CCCC2)c(=O)c2ccc(C)nc21 | 96.2% (inactive)
O=C(Nc1ccc(Cl)c(Cl)c1)Nc1ccc(Cl)c(Cl)c1 | -83.3% (active) and 51.1% (inactive)
Cn1c(=O)c2c(nc(Nc3cc(=O)[nH]c(=O)[nH]3)n2Cc2ccccc2)n(C)c1=O | 94.2% (inactive)
CCOC(=O)c1c(-c2ccc(OC)cc2)c(C#N)c2c(C#N)c(N)nn2c1N | 25.1% (inactive)
COc1cc(/C=N/NC(=O)CCN2c3ccccc3Sc3ccccc32)cc(OC)c1OC | 85.6% (inactive)
O/N=C(/c1ccccc1)c1ccc2c3c(cccc13)CC2 | 111% (inactive) and 90.5% (inactive)
COc1cc(-c2nc3occn3c2-c2ccnc(NCCCNS(=O)(=O)c3ccc(O)cc3)n2)ccc1F | 110% (inactive)
CN(C)c1ccc2nc3ccc(=O)cc-3sc2c1 | 10.3% (inactive) and 1.75% (active)
ON=C1CCCCCCCC1 | 92.1% (inactive) and 102% (inactive)
[Cu+].[NH-][C@H]1C[N-]C(=O)[C@H]([C@H]2CCN=C(N)N2)[N-]C(=O)/C(=C\NC(N)=O)[N-]C(=O)[C@H](CNC(=O)C[C@@H](N)CCCN)[N-]C(=O)[C@H](CO)[N-]C1=O | 106% (inactive)
CC(C)=CCc1cc(O)c(O)c2oc3cc(O)cc(O)c3c(=O)c12 | 64.8% (inactive)
Cc1ccc(S(=O)(=O)OC[C@@]2(C)CC[C@]3(C)CC[C@]4(C)C(=CC[C@@H]5[C@@]6(C)CCCNC(C)(C)[C@@H]6CC[C@]54C)[C@@H]3C2)cc1 | -93.2% (active)
COc1cc(C=O)ccc1Oc1ccc([N+](=O)[O-])cc1[N+](=O)[O-] | 107% (inactive)
COc1cc2ncnc(Nc3ccc(F)c(Cl)c3)c2cc1OCC(=O)N1CCCCC1 | 104% (inactive)
CCN1C(=S)N(CC)C2C1NC(=S)N2/N=C/C=C/c1ccccc1 (stereo not drawn) | 11.4% (inactive)
